Assay results published in PubChem BioAssay (NCATS).
“And” between values parts separate entries of the source, which are not always exact repeats. Equal entries are not always repeated. Inconclusive results are not listed. The source made the active and inactive calls. Unless noted, calls follow the shape of the dose curve; as a rule, active = well fitted inhibition curve with a large enough effect; inconclusive = small, poorly fitted or top-dose-only effect; inactive = flat fitted curve, though single readings scatter.

Key:
C2A = experiment: qHTS profiling for inhibitors of Plasmodium falciparum proliferation (AID 504749); also: nearly all actives have a fitted effect of over 60% in size; also: potency is read from the fitted curve at half-maximal effect; details: P. falciparum in erythrocytes, SYBR Green DNA, 72 h; series mostly up to 28.7 µM
Summary of the method: (§1)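 Fluorescence of SYBR Green-bound parasite DNA, read at 485/535 nm, served as the growth measure. Infected erythrocytes were cultured with compound 72 h; artemisinin (0.29 uM) and DMSO wells defined the normalization range.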

CP191 = experiment: as above; details: P. falciparum in erythrocytes, SYBR Green DNA, 72 h; series mostly up to 28.7 µM
Summary of the method: as §1

CP201 = experiment: as above; details: P. falciparum in erythrocytes, SYBR Green DNA, 72 h; series mostly up to 28.7 µM
Summary of the method: as §1

CP265 = experiment: as above; details: P. falciparum in erythrocytes, SYBR Green DNA, 72 h; series mostly up to 12.8 µM
Summary of the method: as §1

CP266 = experiment: as above; details: P. falciparum in erythrocytes, SYBR Green DNA, 72 h; series mostly up to 12.8 µM
Summary of the method: as §1

CP297 = experiment: as above; details: P. falciparum in erythrocytes, SYBR Green DNA, 72 h; series mostly up to 28.7 µM
Summary of the method: as §1

CP315 = experiment: as above; details: P. falciparum in erythrocytes, SYBR Green DNA, 72 h; series mostly up to 28.7 µM
Summary of the method: as §1

CP325 = experiment: as above; details: P. falciparum in erythrocytes, SYBR Green DNA, 72 h; series mostly up to 28.7 µM
Summary of the method: as §1

CP329 = experiment: as above; details: P. falciparum in erythrocytes, SYBR Green DNA, 72 h; series mostly up to 28.7 µM
Summary of the method: as §1

DIV14 = experiment: as above; details: P. falciparum in erythrocytes, SYBR Green DNA, 72 h; series mostly up to 28.7 µM
Summary of the method: as §1

DIV17 = experiment: as above; details: P. falciparum in erythrocytes, SYBR Green DNA, 72 h; series mostly up to 28.7 µM
Summary of the method: as §1

FAB9 = experiment: as above; details: P. falciparum in erythrocytes, SYBR Green DNA, 72 h; series mostly up to 28.7 µM
Summary of the method: as §1

P93_24 = experiment: as above; details: P. falciparum in erythrocytes, SYBR Green DNA, 72 h; series mostly up to 28.7 µM
Summary of the method: as §1

PAD = experiment: as above; details: P. falciparum in erythrocytes, SYBR Green DNA, 72 h; series mostly up to 28.7 µM
Summary of the method: as §1

SC27B = experiment: as above; details: P. falciparum in erythrocytes, SYBR Green DNA, 72 h; series mostly up to 28.7 µM
Summary of the method: as §1

TAB113 = experiment: as above; details: P. falciparum in erythrocytes, SYBR Green DNA, 72 h; series mostly up to 28.7 µM
Summary of the method: as §1

CP262 = experiment: as above; details: P. falciparum in erythrocytes, SYBR Green DNA, 72 h; series mostly up to 28.7 µM
Summary of the method: as §1

[1] = target: Peroxisome proliferator-activated receptor gamma (Homo sapiens) (UniProt P37231); experiment: qHTS assay for small molecule agonists of peroxisome proliferator-activated receptor gamma signaling (AID 588536; active = well fitted curve in the direction sought with a large enough effect in the signal ratio, with a control signal flat, not every such curve was filed as active; the % refers to the signal ratio)
Summary of the method: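 Cells were plated and held 6–6.5 h at 37 C, then compounds were added as a titration series. After a further 16 h, CCF4 dye was loaded for 2 h at room temperature and emission at 460/530 nm recorded.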

[2] = qHTS assay for small molecule agonists of retinoid X receptor alpha signaling (AID 588544; calls by dose curve); details: HEK293T RXRa-UAS-bla, beta-lactamase reporter, 18 h; 530 nm emission
[3] = target: Retinoic acid receptor RXR-alpha (Homo sapiens) (UniProt P19793); experiment: as above
Chain of Retinoic acid receptor RXR-alpha (Homo sapiens) (P19793 whole entry, looked up): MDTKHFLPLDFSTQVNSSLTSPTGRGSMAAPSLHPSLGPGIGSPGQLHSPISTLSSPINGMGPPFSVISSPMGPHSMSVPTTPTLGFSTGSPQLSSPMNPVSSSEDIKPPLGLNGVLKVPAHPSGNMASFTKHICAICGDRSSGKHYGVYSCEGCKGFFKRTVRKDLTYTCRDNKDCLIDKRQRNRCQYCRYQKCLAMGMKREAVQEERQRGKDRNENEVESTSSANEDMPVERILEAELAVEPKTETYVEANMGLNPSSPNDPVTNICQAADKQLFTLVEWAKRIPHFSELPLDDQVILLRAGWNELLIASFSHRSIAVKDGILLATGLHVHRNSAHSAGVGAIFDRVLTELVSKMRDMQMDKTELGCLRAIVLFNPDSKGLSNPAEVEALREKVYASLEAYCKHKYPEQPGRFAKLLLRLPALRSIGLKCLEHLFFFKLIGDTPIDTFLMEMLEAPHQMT

Chain of Peroxisome proliferator-activated receptor gamma (Homo sapiens) (P37231 whole entry, looked up): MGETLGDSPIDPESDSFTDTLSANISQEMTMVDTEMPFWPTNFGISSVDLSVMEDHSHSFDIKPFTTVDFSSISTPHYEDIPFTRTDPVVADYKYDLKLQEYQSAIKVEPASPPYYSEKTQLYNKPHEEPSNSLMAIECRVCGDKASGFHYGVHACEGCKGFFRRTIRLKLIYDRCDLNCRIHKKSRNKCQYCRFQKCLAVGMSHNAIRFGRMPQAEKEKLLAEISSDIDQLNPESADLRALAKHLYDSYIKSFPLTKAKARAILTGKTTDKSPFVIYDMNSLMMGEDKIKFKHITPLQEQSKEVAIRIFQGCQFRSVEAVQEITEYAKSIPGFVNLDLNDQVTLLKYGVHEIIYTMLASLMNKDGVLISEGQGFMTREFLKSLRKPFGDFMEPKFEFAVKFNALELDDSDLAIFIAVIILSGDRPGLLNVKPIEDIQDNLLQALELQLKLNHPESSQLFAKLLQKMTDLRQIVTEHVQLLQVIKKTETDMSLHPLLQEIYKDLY

C[C@@H]1O[C@H](O[C@@H]2C=C3CC[C@H]4[C@@H](CC[C@]5(C)[C@@H](c6ccc(=O)oc6)CC[C@]45O)[C@@]3(C)CC2)[C@@H](O)[C@H](O)[C@@H]1O
inactive: Potency (C2A) | Potency (CP191) | Potency (CP201) | Potency (CP265) | Potency (CP266) | Potency (CP297) | Potency (CP315) | Potency (CP325) | Potency (CP329) | Potency (DIV14) | Potency (DIV17) | Potency (FAB9) | Potency (P93_24) | Potency (PAD) | Potency (SC27B) | Potency (TAB113)

CCN[C@]1(c2cccs2)CCCCC1=O
inactive: Potency (C2A) | Potency (CP191) | Potency (CP201) | Potency (CP262) | Potency (CP265) | Potency (CP266) | Potency (CP297) | Potency (CP315) | Potency (CP325) | Potency (CP329) | Potency (DIV14) | Potency (DIV17) | Potency (FAB9) | Potency (P93_24) | Potency (PAD) | Potency (SC27B) | Potency (TAB113)

CN(C)[C@@H]1C(=O)C(C(N)=O)=C(O)[C@]2(O)C(=O)C3=C(O)c4c(O)ccc(Cl)c4[C@](C)(O)[C@H]3C[C@@H]12
inactive: Potency (C2A) | Potency (CP201) | Potency (CP262) | Potency (CP265) | Potency (CP266) | Potency (CP297) | Potency (CP315) | Potency (CP325) | Potency (CP329) | Potency (DIV14) | Potency (DIV17) | Potency (FAB9) | Potency (P93_24) | Potency (PAD) | Potency (SC27B) | Potency (TAB113)

COc1cc(N)c(Cl)cc1C(=O)N[C@@H]1CN2CCC1CC2
inactive: Potency (C2A) | Potency (CP191) | Potency (CP201) | Potency (CP262) | Potency (CP265) | Potency (CP266) | Potency (CP297) | Potency (CP315) | Potency (CP325) | Potency (CP329) | Potency (DIV14) | Potency (DIV17) | Potency (FAB9) | Potency (P93_24) | Potency (PAD) | Potency (SC27B) | Potency (TAB113)

CNc1ccc(C(=O)CC(O)CCC(C)C2OC(=O)CC(O)CC(=O)CC(O)CC(O)CC(O)CC(O)CC3(O)CC(O)C(C(=O)OC)C(CC(O[C@@H]4OC(C)C(O)C(N)C4O)/C=C/C=C/C=C/C=C/C=C/C=C/C=C/C2C)O3)cc1 (stereo not given in full)
inactive: Potency (C2A) | Potency (CP191) | Potency (CP201) | Potency (CP262) | Potency (CP265) | Potency (CP266) | Potency (CP297) | Potency (CP315) | Potency (CP325) | Potency (CP329) | Potency (DIV14) | Potency (DIV17) | Potency (FAB9) | Potency (P93_24) | Potency (PAD) | Potency (SC27B)

CC([C@H](O)c1ccccc1)N(C)C (stereo not given in full)
inactive: Potency (C2A) | Potency (CP191) | Potency (CP201) | Potency (CP262) | Potency (CP265) | Potency (CP266) | Potency (CP297) | Potency (CP315) | Potency (CP325) | Potency (CP329) | Potency (FAB9) | Potency (P93_24) | Potency (PAD) | Potency (SC27B) | Potency (TAB113)

COc1cc2c(cc1OC)[C@@]13CCN4CC5=CCOC6CC(=O)N2C1[C@H]6[C@@H]5C[C@@H]43 (stereo not given in full)
inactive: Potency (C2A) | Potency (CP191) | Potency (CP201) | Potency (CP262) | Potency (CP265) | Potency (CP266) | Potency (CP297) | Potency (CP315) | Potency (CP325) | Potency (CP329) | Potency (DIV14) | Potency (DIV17) | Potency (FAB9) | Potency (P93_24) | Potency (PAD) | Potency (SC27B) | Potency (TAB113)

C=CC1CN2CCC1CC2C(OC(=O)OCC)c1ccnc2ccc(OC)cc12 (stereo not given)
active: Potency (CP191) 5.01 µM | Potency (CP262) 6.01 µM | Potency (CP265) 5.01 µM | Potency (CP325) 13.5 µM | Potency (DIV14) 6.01 µM | Potency (DIV17) 13.5 µM | Potency (FAB9) 10 µM | Potency (P93_24) 7.94 µM | Potency (PAD) 6.31 µM | Potency (TAB113) 8.91 µM

CCCCCCCCCc1ccc(O)cc1
inactive: outcome [1] | Potency [3]
-5.72%: max response [2]

CNC(=O)Oc1cccc2c1OC(C)(C)O2
inactive: outcome [1] | Potency [3]
-5.16%: max response [2]

O=c1ccc2cc(O[C@H]3O[C@@H](CO)[C@@H](O)[C@@H](O)[C@@H]3O)c(O)cc2o1
inactive: Potency (C2A) | Potency (CP191) | Potency (CP201) | Potency (CP262) | Potency (CP265) | Potency (CP266) | Potency (CP297) | Potency (CP315) | Potency (CP325) | Potency (CP329) | Potency (DIV14) | Potency (FAB9) | Potency (P93_24) | Potency (PAD) | Potency (SC27B) | Potency (TAB113)

O=C1C=C2C=CC3C[C@@]2(O1)C1CCCCN31 (stereo not given in full)
inactive: Potency (DIV14)
active: Potency (C2A) 12.6 µM | Potency (CP191) 10 µM | Potency (CP262) 13.5 µM | Potency (CP266) 10.7 µM | Potency (CP297) 12 µM | Potency (CP315) 16.9 µM | Potency (DIV17) 15.1 µM | Potency (P93_24) 12.6 µM | Potency (PAD) 12.6 µM | Potency (TAB113) 14.1 µM

CNC(C)[C@@H](O)c1ccccc1 (stereo not given in full)
inactive: Potency (C2A) | Potency (CP191) | Potency (CP201) | Potency (CP262) | Potency (CP265) | Potency (CP266) | Potency (CP315) | Potency (CP325) | Potency (CP329) | Potency (DIV14) | Potency (DIV17) | Potency (FAB9) | Potency (P93_24) | Potency (PAD) | Potency (SC27B) | Potency (TAB113)

CCS(=O)CCSP(=O)(OC)OC (stereo not given)
inactive: outcome [1] | Potency [3]
-13.5%: max response [2]

CCC(C)C1O[C@]2(C=CC1C)CC1CC(C/C=C(\C)[C@H](OC3CC(OC)C(O[C@H]4CC(OC)[C@@H](O)C(C)O4)C(C)O3)[C@@H](C)/C=C/C=C3\COC4C(O)C(C)=C[C@H](C(=O)O1)[C@@]34O)O2 (stereo not given in full)
active: Potency (C2A) 12.6 µM | Potency (CP191) 7.94 µM | Potency (CP201) 16.9 µM | Potency (CP265) 8.91 µM | Potency (CP297) 13.5 µM | Potency (CP329) 9.53 µM | Potency (DIV14) 12 µM | Potency (DIV17) 12 µM | Potency (SC27B) 11.2 µM
inactive: Potency (CP262)

CCC(=O)Nc1ccc(Cl)c(Cl)c1
inactive: outcome [1] | Potency [3]
4.16%: max response [2]

CC(C)N1C(=O)c2ccccc2NS1(=O)=O
-6.21%: max response [2]
inactive: outcome [1] | Potency [3]

CCCCSP(=O)(SCCCC)SCCCC
inactive: outcome [1]

COc1nc(NC(C)C)nc(NC(C)C)n1
21.4%: max response [2]
inactive: outcome [1] | Potency [3]

N#Cc1c(Cl)cccc1Cl
inactive: outcome [1] | Potency [3]
-4.43%: max response [2]

CC(C)(C)C(=O)C(Oc1ccc(Cl)cc1)n1cncn1 (stereo not given)
16% and -16.7%: max response [2]
inactive: outcome [1] | Potency [3]

COP(N)(=O)SC (stereo not given)
inactive: outcome [1] | Potency [3]
-14.8% and -10.1%: max response [2]

O=C(O)COc1cc(Cl)c(Cl)cc1Cl
inactive: Potency [3]
28.5%: max response [2]

CC(C)Nc1nc(Cl)nc(NC(C)C)n1
7.09%: max response [2]
inactive: outcome [1] | Potency [3]
